Experimental data as given in PubChem BioAssay (Tox21).
Results filed as inconclusive are left out. Active and inactive are the calls of the source. Unless noted, calls follow the shape of the full dose curve.

Key:
[1] = Nuclear factor erythroid 2-related factor 2/antioxidant responsive element (Nrf2/ARE) small molecule agonists: qHTS cell viability counter screen in human keratinocytes (AID 1919968; active = well fitted curve in the direction sought with a large enough effect in the repeat runs; an effect the other way counts as inactive or inconclusive; also: nearly all actives have a fitted effect of over 55% in size; also: potency is read from the fitted curve at half-maximal effect)
Summary of the method: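 After a 5 h attachment period, ARE-reporter keratinocytes were dosed with compounds in DMSO and then cultured 23 h at 37 C. Cell viability came from CellTiter-Fluor signal read after a further 1 h.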

[2] = Nuclear factor erythroid 2-related factor 2/antioxidant responsive element (Nrf2/ARE) small molecule agonists: luciferase reporter gene qHTS assay in human keratinocytes (AID 1919969); also: nearly all actives have a fitted effect of over 35% in size; also: potency is read from the fitted curve at half-maximal effect
[3] = molecular target: Gonadotropin-releasing hormone receptor (Homo sapiens) (UniProt P30968); assay: Human gonadotropin-releasing hormone receptor (GnRHR) small molecule agonists, calcium flux assay in GnRHR-HEK293 cells (AID 1920063); also: nearly all actives have a fitted effect of over 35% in size
Chain of Gonadotropin-releasing hormone receptor (Homo sapiens) (P30968 whole entry, looked up): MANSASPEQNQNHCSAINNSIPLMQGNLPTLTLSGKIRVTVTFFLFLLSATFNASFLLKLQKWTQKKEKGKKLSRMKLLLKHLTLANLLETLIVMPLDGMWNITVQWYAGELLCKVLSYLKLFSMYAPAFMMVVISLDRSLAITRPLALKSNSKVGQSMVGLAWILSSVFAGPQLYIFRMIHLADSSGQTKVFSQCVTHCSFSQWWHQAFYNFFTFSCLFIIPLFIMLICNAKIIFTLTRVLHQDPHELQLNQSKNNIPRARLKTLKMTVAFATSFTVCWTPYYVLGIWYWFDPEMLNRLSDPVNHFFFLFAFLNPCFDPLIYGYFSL
Summary of the method: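 We seeded human GnRHR-expressing HEK293 cells for 18 hours, loaded them with calcium dye for an hour at 37 C, added test compounds, and recorded fluorescence intensity kinetically for three minutes.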

[4] = molecular target: KiSS-1 receptor (Homo sapiens) (UniProt Q969F8); assay: Human kisspeptin (KISS1R) small molecule agonists, calcium flux assay in KISS1R-HEK293 cells (AID 1920064; active = well fitted curve in the direction sought with a large enough effect in the repeat runs; an effect the other way counts as inactive or inconclusive)
Chain of KiSS-1 receptor (Homo sapiens) (Q969F8 whole entry, looked up): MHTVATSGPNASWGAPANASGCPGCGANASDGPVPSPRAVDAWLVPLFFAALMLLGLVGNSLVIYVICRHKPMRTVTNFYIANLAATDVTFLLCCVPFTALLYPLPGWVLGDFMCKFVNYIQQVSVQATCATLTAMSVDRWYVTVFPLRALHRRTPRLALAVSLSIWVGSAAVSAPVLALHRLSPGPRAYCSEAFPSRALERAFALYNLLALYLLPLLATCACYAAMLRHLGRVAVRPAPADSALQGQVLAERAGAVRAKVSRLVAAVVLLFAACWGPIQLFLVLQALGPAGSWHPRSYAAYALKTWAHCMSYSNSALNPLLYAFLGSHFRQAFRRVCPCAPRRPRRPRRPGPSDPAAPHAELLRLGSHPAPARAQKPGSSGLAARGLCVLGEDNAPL
Summary of the method: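 Kinetic calcium assay, 1 s sampling over 3 min at Ex/Em 480/540, in HEK293 cells engineered with human KISS1R; compounds delivered in DMSO after 1 h dye loading.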

[5] = G protein-coupled receptor (GPCR) small molecule agonists, calcium flux assay: HEK293 wild type cell line counter screen (AID 1920065)
Summary of the method: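 Calcium-sensitive dye, loaded 1 h at 37 C into cells cultured 18 h, reports compound-evoked calcium release as fluorescence (Ex/Em 480/540), measured over 3 min. Agonist mode; 15-point titrations, triplicate.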

[6] = p53 small molecule agonists, cell-based qHTS assay with human liver microsomes (AID 1963577);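 also: p53 response element beta-lactamase reporter cells with liver microsomes plus NADPH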
Summary of the method: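 Metabolically competent format: test substances, human liver microsomes and NADPH (both 0.5 mg/mL final) incubated with p53RE-bla cells 16 h at 37 C. Beta-lactamase reporter signal then quantified by fluorescence.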

[7] = p53 small molecule agonists, cell-based qHTS assay with rat liver microsomes (AID 1963578)
Summary of the method: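 Each plate received p53RE-bla cells, then compound, then rat liver microsomes and NADPH (both 0.5 mg/mL final). Plates were held 16 h at 37 C, and beta-lactamase activity was detected with LiveBLAzer over 2 h.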

[8] = p53 small molecule agonists, cell-based qHTS assay with human liver microsomes: qHTS cell viability counter screen (AID 1963579); also: nearly all actives have a fitted effect of over 45% in size; also: potency is read from the fitted curve at half-maximal effect
Summary of the method: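 Tox21 library compounds, delivered from DMSO stocks, were tested on p53RE-bla cells together with 0.5 mg/mL human liver microsomes and 0.5 mg/mL NADPH (final) over 16 h at 37 C; CellTiter-Glo luminescence served as the cytotoxicity measure.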

[9] = p53 small molecule agonists, cell-based qHTS assay with rat liver microsomes: qHTS cell viability counter screen (AID 1963580); also: nearly all actives have a fitted effect of over 45% in size
Summary of the method: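 In HCT-116 cells carrying a p53 response element-bla reporter, compounds were metabolically activated in situ by rat liver microsomes with NADPH over 16 h. Cell ATP content then served as the cytotoxicity measure.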

[10] = p53 small molecule agonists, cell-based qHTS assay: qHTS cell viability counter screen (AID 1963581); also: nearly all actives have a fitted effect of over 45% in size
Summary of the method: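 Following 5 h attachment, HCT-116 p53RE-bla cells took up compound for 16 h at 37 C; the reporter was read with B/G FRET substrate (2 h RT), and viability then via CellTiter-Glo ATP luminescence.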

[11] = molecular target: 5-hydroxytryptamine receptor 2A (Homo sapiens) (UniProt P28223); assay: 5-hydroxytryptamine receptor 2A (HTR2A) small molecule antagonists, cell-based qHTS assay (AID 1963586); also: nearly all actives have a fitted effect of over 45% in size; also: potency is read from the fitted curve at half-maximal effect
Chain of 5-hydroxytryptamine receptor 2A (Homo sapiens) (P28223 whole entry, looked up): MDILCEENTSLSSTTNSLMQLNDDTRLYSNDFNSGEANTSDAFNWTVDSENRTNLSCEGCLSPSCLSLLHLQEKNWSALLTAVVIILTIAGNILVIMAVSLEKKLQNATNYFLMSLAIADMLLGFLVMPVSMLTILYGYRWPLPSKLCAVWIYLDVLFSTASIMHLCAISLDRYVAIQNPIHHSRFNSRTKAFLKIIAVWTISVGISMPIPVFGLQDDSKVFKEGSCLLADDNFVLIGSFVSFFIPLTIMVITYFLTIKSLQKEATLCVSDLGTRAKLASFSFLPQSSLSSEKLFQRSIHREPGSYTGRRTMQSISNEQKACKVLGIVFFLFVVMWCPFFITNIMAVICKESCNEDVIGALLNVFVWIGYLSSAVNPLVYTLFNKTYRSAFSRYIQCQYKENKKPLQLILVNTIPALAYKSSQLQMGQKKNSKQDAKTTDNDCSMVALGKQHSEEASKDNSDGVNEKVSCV
Summary of the method: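 Antagonist-mode intracellular calcium assay: DOI (4 nM) added after 5 min compound pre-incubation at room temperature to dye-loaded HTR2A-CHO cells. Fluorescence followed for 3 min, sampled every second.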

[12] = molecular target: 5-hydroxytryptamine receptor 2A (Homo sapiens) (UniProt P28223); assay: 5-hydroxytryptamine receptor 2A (HTR2A) small molecule agonists, cell-based qHTS assay (AID 1963587); also: nearly all actives have a fitted effect of over 30% in size
Summary of the method: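 HTR2A-CHO cells, plated 18 h at 37 C/5% CO2, dye-loaded 1 h at 37 C; compounds in DMSO added by pin tool (agonist mode). Intracellular calcium flux read as kinetic fluorescence on FDSS over 2 min at 1 s intervals.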

[13] = molecular target: Muscarinic acetylcholine receptor M1 (Homo sapiens) (UniProt P11229); assay: Cholinergic receptor muscarinic 1 (CHRM1) small molecule antagonists, cell-based qHTS assay (AID 1963588); also: nearly all actives have a fitted effect of over 40% in size
Chain of Muscarinic acetylcholine receptor M1 (Homo sapiens) (P11229 whole entry, looked up): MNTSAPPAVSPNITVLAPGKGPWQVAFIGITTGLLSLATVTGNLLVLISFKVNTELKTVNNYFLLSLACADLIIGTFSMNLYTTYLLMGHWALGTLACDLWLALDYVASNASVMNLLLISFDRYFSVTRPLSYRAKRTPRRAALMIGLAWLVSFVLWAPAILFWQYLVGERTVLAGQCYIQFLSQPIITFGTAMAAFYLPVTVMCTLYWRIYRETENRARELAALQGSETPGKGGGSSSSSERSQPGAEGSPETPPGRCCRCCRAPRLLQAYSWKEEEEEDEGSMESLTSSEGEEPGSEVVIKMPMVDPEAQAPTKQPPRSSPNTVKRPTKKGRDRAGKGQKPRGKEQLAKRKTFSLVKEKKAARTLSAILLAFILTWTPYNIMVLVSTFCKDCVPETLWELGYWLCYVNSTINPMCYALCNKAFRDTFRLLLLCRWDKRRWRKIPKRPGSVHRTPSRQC
Summary of the method: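 CHRM1-CHO calcium-flux assay, antagonist mode. Cells were seeded 18 h, dye-loaded 1 h at 37 C and given compound for 5 min at RT, then acetylcholine was added at 50nM. FDSS fluorescence was read 3 min; 15 concentrations, three runs.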

[14] = molecular target: Muscarinic acetylcholine receptor M1 (Homo sapiens) (UniProt P11229); assay: Cholinergic receptor muscarinic 1 (CHRM1) small molecule agonists, cell-based qHTS assay (AID 1963589); also: nearly all actives have a fitted effect of over 35% in size
Summary of the method: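 Measures agonist-induced intracellular calcium rise. Stable human CHRM1 CHO line, 1 h dye load at 37 C, compounds from DMSO, kinetic fluorescence read.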

[15] = cAMP Responsive Elements (CRE) small molecule agonists, cell-based qHTS assay (AID 1963590)
Summary of the method: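 A CRE-responsive beta-lactamase reporter in HEK 293T cells was used. Treatment ran 3 h at 37 C; detection used LiveBLAzer B/G FRET substrate for 2 h at room temperature.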

[16] = cAMP Responsive Elements (CRE) small molecule antagonists, cell-based qHTS assay (AID 1963591; active = well fitted inhibition curve with a large enough effect in the signal ratio in the repeat runs, not every such curve was filed as active; the % refers to the signal ratio)
Summary of the method: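 HEK293T cells carrying a CRE-driven beta-lactamase reporter receive compound and NKH477 (0.25 uM final) for 3 h. Fluorescence from LiveBLAzer B/G FRET substrate is read after 2 h at room temperature.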

[17] = molecular target: Beta-2 adrenergic receptor (Homo sapiens) (UniProt P07550); assay: Adrenergic beta2 receptor (ADRB2) small molecule antagonists, cell-based qHTS assay (AID 1963592); also: nearly all actives have a fitted effect of over 50% in size; also: potency is read from the fitted curve at half-maximal effect
Chain of Beta-2 adrenergic receptor (Homo sapiens) (P07550 whole entry, looked up): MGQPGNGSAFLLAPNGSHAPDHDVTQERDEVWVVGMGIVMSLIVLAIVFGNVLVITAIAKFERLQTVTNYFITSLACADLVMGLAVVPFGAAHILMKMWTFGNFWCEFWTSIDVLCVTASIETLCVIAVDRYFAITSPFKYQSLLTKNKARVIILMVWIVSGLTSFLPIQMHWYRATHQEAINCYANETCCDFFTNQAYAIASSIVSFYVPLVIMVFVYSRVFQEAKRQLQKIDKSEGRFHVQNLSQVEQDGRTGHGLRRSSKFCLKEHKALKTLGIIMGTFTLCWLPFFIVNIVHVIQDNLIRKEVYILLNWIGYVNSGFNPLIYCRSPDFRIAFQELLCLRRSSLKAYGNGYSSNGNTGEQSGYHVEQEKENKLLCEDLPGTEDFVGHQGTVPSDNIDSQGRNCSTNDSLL
Summary of the method: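 Cells (CHO, stable ADRB2 overexpression) incubated 18-20hr at 37C; compounds added from DMSO; agonist mix (1nM isoproterenol, 100uM IBMX, 25uM Ro-20-1724) added; 0.5hr RT; d2-cAMP and anti-cAMP-cryptate added; 1hr RT; 665/615 nm read.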

[18] = molecular target: D(2) dopamine receptor (Homo sapiens) (UniProt P14416); assay: Dopamine D2 receptor (DRD2) small molecule agonists, cell-based qHTS assay (AID 1963594); also: nearly all actives have a fitted effect of over 35% in size
Chain of D(2) dopamine receptor (Homo sapiens) (P14416 whole entry, looked up): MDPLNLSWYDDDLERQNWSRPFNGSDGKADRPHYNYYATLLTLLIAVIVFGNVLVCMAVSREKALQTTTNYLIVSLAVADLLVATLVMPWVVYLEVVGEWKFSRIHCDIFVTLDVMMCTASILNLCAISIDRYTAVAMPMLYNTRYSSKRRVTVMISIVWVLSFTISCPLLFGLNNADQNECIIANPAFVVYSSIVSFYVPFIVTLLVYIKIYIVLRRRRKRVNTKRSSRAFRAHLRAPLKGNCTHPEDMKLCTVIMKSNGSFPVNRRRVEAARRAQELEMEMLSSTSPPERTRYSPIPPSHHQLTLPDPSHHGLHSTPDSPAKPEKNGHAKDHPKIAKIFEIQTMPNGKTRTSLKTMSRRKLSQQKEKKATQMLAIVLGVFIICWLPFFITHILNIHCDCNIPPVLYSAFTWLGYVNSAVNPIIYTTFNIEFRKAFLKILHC
Summary of the method: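 HEK293 cells stably expressing DRD2 were cultured 24 h at 37 C, then given Ro20-1724 (0.1 mM final) and compounds for 10 min at room temperature. NKH477 (200nM) was then added for 30 min. cAMP was read by HTRF.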

[19] = molecular target: D(2) dopamine receptor (Homo sapiens) (UniProt P14416); assay: Dopamine D2 receptor (DRD2) small molecule antagonists, cell-based qHTS assay (AID 1963595; active = well fitted inhibition curve with a large enough effect in the signal ratio in the repeat runs, with a control signal flat; the % refers to the signal ratio; also: potency is read from the fitted curve at half-maximal effect)
Summary of the method: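 Antagonism was scored as restored cAMP in HEK293-DRD2 cells. These cells were stimulated with 200 nM NKH477 and 12 nM quinpirole for 30 min at room temperature, in the presence of 0.1 mM Ro20-1724.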

[20] = p53 small molecule agonists, cell-based qHTS assay (AID 1963582; active = well fitted activation curve with a large enough effect in the signal ratio in the repeat runs, not every such curve was filed as active; the % refers to the signal ratio)
Summary of the method: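 In this cell-based concentration-response screen, a p53 response element drives beta-lactamase; cells received DMSO-borne compounds after 5 h culture and were incubated a further 16 h before FRET substrate development.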

Measured: Potency

CC(C)(C#N)C(C)(C)C#N
not listed: [20]
inactive: all other assays above

CCOC(=O)C1(c2ccccc2)CCN(CCc2ccc(N)cc2)CC1
not listed: [11] | [13] | [17] | [18]
inactive: all other assays above

ClCC(Cl)Cl
not listed: [11] | [12] | [13] | [14]
inactive: all other assays above

CC[C@@H](CO)NC(=O)[C@@H]1C=C2c3cccc4[nH]cc(c34)C[C@H]2N(C)C1
not listed: [11] | [12] | [13] | [14] | [16] | [17] | [18] | [19]
inactive: all other assays above

Brc1ccccc1
not listed: [11] | [12] | [13] | [14]
inactive: all other assays above

CCOC(=O)CC(=O)CCl
active: [2] 68.6 µM
not listed: [20]
inactive: all other assays above

ClCCCN1CCN(c2cccc(Cl)c2)CC1
not listed: [11] | [13] | [18]
inactive: all other assays above

CCC1(c2ccccc2)C(=O)NC(=O)NC1=O
not listed: [11] | [12] | [13] | [14] | [17] | [19]
inactive: all other assays above

CCOc1cccc(C2(N3CCN(c4ccccc4)CC3)CCC(C)CC2)c1 (configuration not stated)
not listed: [11] | [13]
inactive: all other assays above

CCOC(=O)OC1=C(c2cc(C)ccc2C)C(=O)NC12CCC(OC)CC2 (configuration not stated)
active: [8] 40.8 µM
not listed: [15] | [16] | [20]
inactive: all other assays above

Fc1ccc(C(OCCN2CCN(CCCc3ccccc3)CC2)c2ccc(F)cc2)cc1
active: [1] 13.3 µM | [11] 1.3 µM | [17] 29.8 µM | [19] 26.6 µM
not listed: [15] | [16] | [20]
inactive: all other assays above

ClC=C(Cl)Cl
not listed: [11] | [12]
inactive: all other assays above

O=c1[nH]c(Cl)c(Cl)cc1Cl
not listed: [15] | [16] | [18] | [19] | [20]
inactive: all other assays above

Nc1ccccc1-c1ccccc1
not listed: [14] | [20]
inactive: all other assays above
